# Source: PubChem (several laboratories)
# FAS-TE inh = blocks the thioesterase domain of human fatty acid synthase; AID 602261; inhibition, % at 15 µM; 0.67% of 360,000 active; recombinant FAS-TE, OMFH fluorogenic substrate, fluorescence endpoint; P49327;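 active means compounds whose normalised, plate-corrected inhibition of enzyme fluorescence in the single-dose primary screen is 50% or more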;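 further: 0% = DMSO with enzyme and 100% = substrate without enzyme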
# GRIN3A LBD mod = modulators (binders) of human NR3A ligand-binding domain; NR3A LBD differential scanning fluorimetry, Tm shift; 0% = protein alone, 100% = glycine-bound protein; Tm shift relative to glycine control, % at 25 µM; 2.5% of 340,000 active;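 active means melting temperature shift of at least 10% of the positive control shift, at one fixed dose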
# MPTP inh = blocks calcium-induced mitochondrial swelling; inhibition, % at 10 µM; 1.4% of 360,000 active; isolated mouse mitochondria, Ca2+ swelling absorbance, 30 min;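 active means inhibition of 50% or more, scaled per plate between neutral and stimulator controls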;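 further: 0% = DMSO wells given calcium and 100% = 1 mM EGTA wells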
# rCAG binder = binds r(CAG) RNA repeats; 1.3% of 370,000 active; inhibition, % at 3 µM; r(CAG) RNA repeat, TO-PRO-1 dye displacement fluorescence;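 active means inhibition above the plate cutoff, the mean of all test compounds on that plate plus 3 SD, cut at about 35% in these data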;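 further: 0% = DMSO alone and 100% = 100 µM mitoxantrone as full dye displacement; higher means more dye released from RNA so lower well fluorescence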
# Myeloid diff MLP = promotes myeloid progenitor differentiation; AID 624256; calls only at 10 µM; 1% of 360,000 active; ER-HoxA9 myeloid progenitors, lysozyme-GFP differentiation, flow cytometry;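 active means normalized GFP-positive differentiation at or above the plate's own cutoff, the solvent-only control mean plus 3 SD; inconclusive means no clear call, values can overlap the other calls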;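 further: cells exposed to compound for four days before flow analysis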
# Rh123 counter = mitochondrial membrane potential, counter-screen; 78% of 5,000 active; inhibition, % at 10 µM; isolated mitochondria, Rhodamine 123 fluorescence; shares compounds with MPTP inh; in the data active means inhibition above about 22%;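 further: 0% = DMSO vehicle and 100% = positive control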
# MPTP abs DR = dose response confirmation of mitochondrial permeability transition pore inhibitors; 58% of 780 active; AID 651561; isolated mitochondria swelling, absorbance; shares compounds with MPTP inh; IC50, µM; in the data active means IC50 below about 20 µM
# MPTP cs DR = MPTP inhibitor counter-screen activity, dose response; shares compounds with MPTP inh; isolated mitochondria counterscreen, fluorescence read-out; IC50, µM; 49% of 780 active; AID 651564; in the data active means IC50 below about 80 µM
# * hit, by the source's call; i = inactive; ? = inconclusive; . = not tested or not shown; + = active, no number; ! = not active in a repeat. The list is not random: actives were taken first. Their share in the collection is about 5.7%.
SMILES,FAS-TE inh,GRIN3A LBD mod,MPTP inh,rCAG binder,Myeloid diff MLP,Rh123 counter,others
CC1CCN(C(=O)N2c3ccccc3Sc3ccccc32)CC1,22,-4,65*,-4,i,34*,
CCN(C(=O)Nc1cccc(Cl)c1)c1ccccc1,1,0,0,-5,i,.,
CCOC(=O)c1c(NC(=O)CSc2nc3ccccc3o2)sc(C(C)=O)c1C,39,4,101*,10,i,75*,
CN(C)CC1CCCCC1OC(=O)c1ccc(S(=O)(=O)N(C)c2ccccc2)cc1 (centres undefined),-4,-5,81*,-6,i,0,MPTP abs DR=12*;MPTP cs DR=61*
COc1ccc(CNCC(O)(c2ccc(F)cc2)c2ccc(F)cc2)cc1,12,1,73*,-6,i,16,MPTP abs DR=6.6*;MPTP cs DR=20*
O=C(CCC1CCCC1)Nc1cc(Cl)ccc1N1CCOCC1,24,0,-1,1,i,.,
CCN1CCN(Cc2ccc(NC(=O)c3ccc(C)c(NC(=O)C(=O)c4c[nH]c5ccccc45)c3)cc2C(F)(F)F)CC1,-22,3,94*!,15,?,-12,
O=C(Nc1cccc(C(F)(F)F)c1)NC1CCCCC1,11,-4,93*,-2,.,119*,
COC(=O)c1cccc(NC(=O)NC(=O)c2ccc(Cl)cc2)c1,-2,-2,1,-2,i,.,
Cc1cc(OCC(=O)Nc2ccncc2)ccc1Cl,-4,0,98*,-5,i,88*,
COC[C@@H](O)[C@H]1OCc2cccc(OC)c2[C@@H]1/C=C/c1ccccc1,.,.,.,3,.,.,
O=C(/C=C/c1ccc(Cl)cc1Cl)NCCSc1ccccc1,22,7,96*,4,i,92*,
CCc1ccc(/C(C)=N\Nc2ccc([N+](=O)[O-])cc2)cc1,4,-1,58*,15,+,51*,
CC1Cc2cc(S(=O)(=O)N3CCN(c4ccccc4)CC3)ccc2N1C(=O)C1CC1 (centres undefined),26,-1,3,4,i,.,
O=C(OCc1ccccc1)N(CCCCN(CCCNCc1ccccc1)C(=O)OCc1ccccc1)CCCNCc1ccccc1,3,0,64*,5,?,-6,
CN(Cc1cccs1)c1ncnc2sccc12,4,0,57*,-2,i,63*,
COC(=O)c1cc2c(c3c4cc(F)ccc4n(S(=O)(=O)c4ccc(C)cc4)c13)C(=O)N(Cc1ccccc1)C2,.,.,.,13,.,.,
COc1ccc(COCC(O)CN2CCC(CN3C(=O)c4cccc5cccc(c45)C3=O)CC2)cc1OC (centres undefined),-6,-2,90*,2,i,18,MPTP abs DR=6.3*;MPTP cs DR=46*
CC1CCc2sc(C(=O)NCc3ccc(F)cc3)cc2C1 (centres undefined),21,-8,58*,-3,i,62*,
CCOC(=O)c1ccc(N2CCN(c3ccccc3F)CC2)c(NC(=O)Nc2cccc(OC)c2)c1,38,11*,78*,14,?,84*,
COc1ccc(CNCC(O)(c2ccccc2)c2ccccc2)cc1,0,1,2,-1,i,.,
Cc1ccc2c(c1)-c1c(cnn1CC(=O)O)CO2,-7,-4,-1,0,i,.,
N#Cc1cccnc1N1CCN(C(=O)c2cccc3c2C(=O)c2ccc(Cl)cc2S3(=O)=O)CC1,26,-2,1,7,i,.,
CCC(C)c1ccc(O)c(NC(=O)c2cncc(Br)c2)c1 (centres undefined),10,-25,77*,8,.,64*,
CCOC(=O)c1c(NC(=O)C2c3ccccc3Oc3ccccc32)sc(C(C)=O)c1C,32,1,85*,7,i,-5,MPTP abs DR=i;MPTP cs DR=8.6*
SMILES,FAS-TE inh,GRIN3A LBD mod,MPTP inh,rCAG binder,Myeloid diff MLP,Rh123 counter,others
Cn1c(Cc2ccccc2)nnc1SCC(=O)Nc1ccccc1,-5,-1,-2,-1,i,.,
FC(F)(F)c1cnc(NNC(=S)Nc2ccc(Cl)cc2)c(Cl)c1,19,18*,100*,12,i,92*,
COc1ccc(Cn2nnnc2C(c2ccc(C)cc2)N2CCN(C3CCCC3)CC2)cc1 (centres undefined),-8,-2,77*,-11,i,-10,MPTP abs DR=>100;MPTP cs DR=>80
COc1ccccc1N=c1scc(-c2ccc3c(c2)NC(=O)CO3)n1CC1CCCO1 (centres undefined),5,2,64*,1,i,12,MPTP abs DR=i;MPTP cs DR=41*
O=C(Nc1ccc(OC(F)F)c(Cl)c1)C(c1ccccc1)c1ccccc1,46,21*,83*,4,i,90*,
CCN1CCN(c2cc(N3CCc4ccccc4C3)c(F)cc2[N+](=O)[O-])CC1,19,-2,104*,-3,i,-12,
CCN(CC(=O)Nc1ccccc1OC)C(=O)c1cc(S(=O)(=O)N2CCCCCC2)ccc1OC,3,0,-1,-5,i,.,
CCc1noc(C)c1C(=O)NNC(=O)c1ccc(N(CC)CC)cc1,0,-1,0,3,i,.,
O=C(Nc1cccnc1)/C(N=Nc1cccnc1)=C(\O)c1ccccc1,-12,-1,10,-4,i,.,
O=C(/C(=C/c1ccc(Cl)cc1)c1nc2ccccc2[nH]1)c1ccccc1,9,26*,91*,10,+,87*,
O=S(=O)(N/N=C\C=C\c1ccccc1)c1ccc(Br)cc1,10,-2,3,20,i,.,
CC(=O)c1cccc(NC(=O)Nc2ccc3c(c2)N(C)C(=O)CS3)c1,9,-11,90*,11,i,76*,
COc1cccc(-c2csc(N3CCN(C(=O)Nc4ccc(Cl)cc4)CC3)n2)c1,26,15*,88*,6,i,89*,
O=C(/C=C/c1ccco1)Oc1cc(Br)cc(/C=N/NC(=O)c2ccccc2O)c1,12,11*,66*,19,?,63*,
COc1ccc(-n2c(SCC(N)=O)nc3sc4c(c3c2=O)CCC4)cc1,-2,0,4,1,i,.,
Cc1ccc(-c2nc3cc(C)c(Br)c(C)n3c2Cc2cccc(Cl)c2)cc1,-1,.,0,.,i,.,
COc1ccc(-c2ccc(CN3C(CC(C)C)C(=O)N(Cc4cn(CCC5OCCO5)nn4)CCS3(=O)=O)cc2)cc1OC (centres undefined),0,.,-2,4,i,.,
O=C(c1ccccc1)c1cnc(Nc2ccc(Cl)c(Cl)c2)s1,-1,29*,62*,1,i,44*,
O=S(=O)(c1ccc(Cl)cc1)N1CCN(c2ccccn2)CC1,10,1,1,-6,i,.,
